Compound activity from PubChem BioAssay.
SENP7 block: SENP7 protease inhibitors, primary screen, biochemical, luminescence, uHTS; Sentrin-specific protease 7 (Homo sapiens), Q9BQF6; recombinant SENP7, Z-RLRGG-aminoluciferin luminescence, 40 min; inhibition, % at 5 µM; 1.5% of 330,000 active;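 active = inhibition above about 50% at the single test dose, limit read from the data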;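 note: plate controls were DMSO with enzyme for no effect and no enzyme buffer wells for full effect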
SENP8 block-1: SENP8 protease inhibitors, primary screen, biochemical, luminescence; AID 2540, 2010; purified SENP8, Z-RLRGG-aminoluciferin cleavage; 1.2% of 330,000 active; inhibition, % at 10 µM; in the data active = inhibition above about 50%
Target sequence (Q96LD8 whole entry, looked up): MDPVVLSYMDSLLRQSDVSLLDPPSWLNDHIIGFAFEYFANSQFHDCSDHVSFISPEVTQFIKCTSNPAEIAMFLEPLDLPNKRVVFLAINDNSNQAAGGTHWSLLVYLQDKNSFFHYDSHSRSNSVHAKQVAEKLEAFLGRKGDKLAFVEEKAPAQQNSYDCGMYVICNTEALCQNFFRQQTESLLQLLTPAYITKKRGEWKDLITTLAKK
SENP8 block-2: human SENP8 protease inhibitors, primary screen, biochemical, fluorescence, Nedd8 protein substrate, uHTS. AID 602440, 2012. recombinant SENP8. inhibition, % at 20 µM. 0.64% of 360,000 active. Sentrin-specific protease 8 (Homo sapiens), Q96LD8; in the data active = inhibition mostly above about 40%, no sharp cut-off; inactive = mostly below about 27%
PPC-1+TRAIL kill: compounds killing PPC-1 cancer cells with TRAIL present, primary screen, TRAIL potentiator project, ATPLite luminescence, uHTS; 0.41% of 220,000 active; cell killing (% activity), % at 4 µM or 5 µM; AID 1443, 2008; PPC-1 cells + TRAIL, ATPLite viability luminescence;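 active = cell killing above 50% in the first pass at 4 µM, then a duplicate retest at 5 µM averaging 50% or more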;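 note: plate controls were cells with TRAIL plus DMSO for no effect and medium-only wells lacking cells for full effect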
TRAIL sens C8: viability loss with TRAIL in NB7+C8 cells, primary screen, TRAIL sensitizer project, cell-based, ATPlite luminescence. inhibition (viability loss, TRAIL sensitization), % at 10 µM. 1% of 360,000 active. AID 624354, 2012;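 active = compounds causing at least 50% loss of cell viability in the single-dose screen, relative to plate controls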
SENP6 inh: SENP6 protease inhibitors, primary screen, biochemical, luminescence, uHTS; Sentrin-specific protease 6 (Homo sapiens), Q9GZR1; Recombinant SENP6 catalytic domain, aminoluciferin luminescence; inhibition, % at 10 µM; 1.8% of 330,000 active; AID 2599, 2010;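 active = inhibition above about 50% at the single tested dose, limit read from the data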;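 note: plate controls were DMSO wells with enzyme for no effect and DMSO wells lacking enzyme for full effect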
Target sequence (Q9GZR1 628-1112 limits assumed): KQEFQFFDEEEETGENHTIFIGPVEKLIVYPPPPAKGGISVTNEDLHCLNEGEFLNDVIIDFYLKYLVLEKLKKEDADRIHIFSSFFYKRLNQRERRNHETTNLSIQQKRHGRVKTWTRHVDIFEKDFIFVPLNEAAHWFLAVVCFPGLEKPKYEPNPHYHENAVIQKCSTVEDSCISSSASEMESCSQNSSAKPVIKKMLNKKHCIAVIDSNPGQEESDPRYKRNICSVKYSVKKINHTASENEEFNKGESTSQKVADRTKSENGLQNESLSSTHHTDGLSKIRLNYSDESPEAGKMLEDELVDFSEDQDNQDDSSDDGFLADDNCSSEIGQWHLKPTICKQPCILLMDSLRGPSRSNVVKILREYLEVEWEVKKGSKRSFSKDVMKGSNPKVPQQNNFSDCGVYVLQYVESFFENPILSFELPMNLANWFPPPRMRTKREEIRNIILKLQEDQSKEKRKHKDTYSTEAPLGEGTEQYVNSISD
SENP8 confirm: SENP8 protease inhibitors, retest, confirmation, biochemical, luminescence, single concentration; shares compounds with SENP7 block; inhibition, % at 12.5 µM; 40% of 6,200 active; Recombinant SENP8, Z-RLRGG-aminoluciferin luminescence, 60 min;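 active = mean inhibition across replicates above about 50%, limit read from the data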
SENP6 conf: SENP6 protease inhibitors, confirmation, biochemical, luminescence, single concentration; inhibition, % at 12.5 µM; recombinant SENP6, Z-RLRGG-aminoluciferin luminescence; shares compounds with SENP7 block; 58% of 6,200 active
SENP7 confirm: SENP7 protease inhibitors, retest, confirmation, biochemical, luminescence, single concentration. AID 488917, 2010. recombinant SENP7, Z-RLRGG-aminoluciferin luminescence, 40 min. shares compounds with SENP7 block. inhibition, % at 12.5 µM. 69% of 6,200 active
Casp3 SENP sel: caspase-3 protease inhibitors, confirmation, selectivity assay for SENP inhibitor project, biochemical, single concentration; shares compounds with SENP7 block; purified caspase-3, Z-DEVD-aminoluciferin luminescence, 60 min; inhibition, % at 12.5 µM; 60% of 6,200 active; AID 488918, 2010;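 active = mean inhibition above about 50%, limit read from the data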;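 note: plate controls were enzyme with DMSO for no effect and wells without caspase-3 for full effect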
SENP luc ctr: interferes with luciferase luminescence in SENP counter-screen. shares compounds with SENP7 block. Pre-incubated SENP8/Z-RLRGG-aminoluciferin, luciferase luminescence interference. inhibition, % at 12.5 µM. 39% of 6,200 active. AID 488919;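 active = mean inhibition above about 50% when retested at one dose, limit read from the data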;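 note: plate controls were DMSO wells with completed reaction for no effect and substrate without enzyme for full effect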
An asterisk follows results filed as active; nt = no result shown. The list is not random: actives were taken first. Their share in the collection is about 3%.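 Rule for the calls, unless noted: active = mean inhibition above about 50% in the one-dose retest (limit read from the data); inactive = the rest.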

SMILES | SENP7 block | SENP8 block-1 | SENP8 block-2 | PPC-1+TRAIL kill | TRAIL sens C8 | SENP6 inh | SENP8 confirm | SENP6 conf | SENP7 confirm | Casp3 SENP sel | SENP luc ctr
Cc1csc(C(C#N)C(=O)c2cc3ccccc3o2)n1 (stereo unspecified) | 13.7 | 53.9* | 13.6 | 34.0 | 59.4* | 59.2* | 31.3 | 73.3* | 86.1* | 78.7* | 46.0
Cc1ccc(NS(=O)(=O)c2ccc3c(c2)CC(=O)N3)cc1F | -1.6 | -3.9 | 13.0 | nt | -20.6 | -11.0 | nt | nt | nt | nt | nt
COCC(=O)N1C[C@H]2CON(C)[C@H]2C[C@H]1c1cccc(-c2ccccc2)c1 | nt | nt | 17.8 | nt | -15.7 | nt | nt | nt | nt | nt | nt
O=C(CN1CCN(Cc2ccccc2)CC1)N/N=C/c1ccccc1F | -3.6 | -2.4 | 15.0 | -9.0 | -6.0 | -11.7 | nt | nt | nt | nt | nt
O=c1[nH]c(-c2ccccc2)cnc1-c1ccccc1 | 73.7* | 33.2 | -406.5 | nt | 26.7 | 52.0* | 7.5 | 11.6 | 12.2 | 19.2 | 12.1
Cc1c(N=Cc2c(O)n(C)c(=O)c3ccccc23)c(=O)n(-c2ccccc2)n1C | 40.6 | 10.3 | -47.7 | 25.1 | 7.9 | 52.3* | -18.9 | -9.2 | -1.0 | 0.3 | -5.1
C(/C=C/c1ccccn1)=C\c1ccccc1 | 88.1* | 80.3* | -402.3 | nt | 51.1* | 87.4* | 24.8 | 65.6* | 90.5* | 66.4* | 52.5*
CCC(=O)Oc1ccc(-c2nc(-c3cccnc3)no2)cc1 | 99.0* | 96.8* | 25.0 | 30.9 | 19.0 | 97.2* | 99.3* | 100.1* | 103.0* | 99.0* | 97.6*
O=C(O)c1ccc(OS(=O)(=O)c2ccc(Cl)s2)c(Cl)c1 | 5.7 | 45.5 | 14.5 | nt | -0.2 | 55.7* | 34.2 | 33.3 | 61.4* | 54.1* | 59.5*
COc1ccc(C(=O)O)cc1S(=O)(=O)Nc1ccc(Oc2ccccc2)cc1 | -8.4 | -10.2 | -11.6 | nt | -1.8 | -3.6 | nt | nt | nt | nt | nt
O=C(O)c1cccc(COc2ccc(CO)cc2Cl)c1 | 100.1* | 96.3* | 7.2 | 32.4 | 66.8* | 97.1* | 97.5* | 100.5* | 103.6* | 98.4* | 98.8*
Cc1nccn1CC1CCc2c(c3ccccc3n2C)C1=O (stereo unspecified) | -12.2 | 5.5 | -5.8 | nt | -1.2 | -4.2 | nt | nt | nt | nt | nt
O=c1[nH]c2ccccc2c2ccccc12 | 6.1 | -7.9 | -29.2 | 6.7 | -3.1 | -18.8 | nt | nt | nt | nt | nt
CS(=O)(=O)c1cnc2c(-c3ccc(F)cc3)cnn2c1N | 2.7 | -6.7 | -22.3 | 31.3 | 36.4 | -5.0 | nt | nt | nt | nt | nt
Cc1cc2sc3ccc(C#CC4(O)CCCCC4)cc3c(=O)c2cc1C | 98.9* | 94.0* | -293.0 | nt | 88.1* | 97.2* | -3.5 | 13.7 | 23.9 | 72.9* | 1.7
O=C(Oc1ccc2c(c1)OCO2)c1cc2c(s1)CCC2 | 68.3* | 60.2* | 0.8 | 5.4 | 17.3 | 80.8* | 76.1* | 73.9* | 89.0* | 56.5* | 64.7*
Nc1nc(-c2ccc(-c3ccccc3)cc2)cs1 | 72.6* | 67.6* | -417.7 | 7.9 | 59.0* | -16.1 | 10.7 | 82.3* | 96.9* | 54.7* | 28.1
Nc1c(-c2cccs2)cnc2c(-c3ccc(F)cc3)cnn12 | 68.7* | 27.6 | -283.5 | nt | 60.5* | 50.4* | 8.2 | 34.0 | 48.2 | 41.6 | 8.8
Cc1ccc(CN2CCN(CC(=O)N/N=C/c3ccccc3F)CC2)cc1 | 4.9 | 29.8 | 16.1 | 4.7 | 21.5 | 55.2* | 10.9 | 22.7 | 49.9 | 7.4 | 2.2
CCOc1ccc(/C=C2\SC(=S)N(C(C(=O)O)c3ccccc3)C2=O)cc1OC (stereo unspecified) | 11.7 | -1.5 | 8.2 | 20.1 | -7.0 | 6.4 | nt | nt | nt | nt | nt
CCOc1ccccc1N=C1SCC(C)N1C(=O)C1CCN(c2ncnc3sc(C)c(C)c23)CC1 (stereo unspecified) | nt | nt | -1.1 | nt | -0.4 | nt | nt | nt | nt | nt | nt
O=S(=O)(NC1CCCCC1NCc1ccco1)c1ccc(Cl)cc1 (stereo unspecified) | 91.7* | -3.7 | 14.0 | 22.1 | 4.6 | -21.9 | -3.8 | 1.9 | 8.7 | 5.6 | -0.6
O=C(CSc1cccc[n+]1[O-])Nc1cc(Cl)ccc1[N+](=O)[O-] | -6.7 | -4.4 | 14.2 | nt | 9.5 | 0.8 | nt | nt | nt | nt | nt
O=C(O)CNC(=O)C1(NC(=O)OCc2ccccc2)CCCC1 | nt | nt | 19.4 | nt | 1.4 | nt | nt | nt | nt | nt | nt
O=C(N/N=C/C(Br)=C\c1ccccc1)c1cccs1 | 29.9 | 51.7* | 8.6 | 10.8 | -2.8 | 62.7* | 18.5 | 48.8 | 76.8* | 30.0 | 6.8
SMILES | SENP7 block | SENP8 block-1 | SENP8 block-2 | PPC-1+TRAIL kill | TRAIL sens C8 | SENP6 inh | SENP8 confirm | SENP6 conf | SENP7 confirm | Casp3 SENP sel | SENP luc ctr
O=C(Nc1ccc(Cl)cc1Cl)c1ccc2c(c1)OCCO2 | 92.4* | 89.8* | 7.5 | nt | 52.7* | 92.8* | 65.8* | 84.5* | 95.0* | 88.1* | 46.6
COc1ccc(CNC(=O)C(=O)NCC2OCCN2S(=O)(=O)c2ccccc2)cc1 (stereo unspecified) | 2.8 | -1.3 | 0.0 | nt | 6.8 | -13.3 | nt | nt | nt | nt | nt
CCOC(=O)c1sc(NC(=O)c2ccc(C)s2)cc1C | 73.0* | 20.0 | -323.0 | 38.3 | 48.2 | 43.4 | 16.6 | 37.4 | 71.1* | 47.3 | 18.5
CC(=O)Oc1c(C)cc(Cl)cc1C(=O)Nc1ccc([N+](=O)[O-])cc1Cl | 97.6* | 23.6 | 18.3 | 39.2 | 31.5 | 84.1* | 8.7 | 8.5 | 10.3 | 24.2 | 13.5
CCC1(c2ccc(F)cc2)NC(=O)N(CC(=O)Nc2ccc(-c3nc4ccc(C)cc4s3)cc2)C1=O (stereo unspecified) | -1.3 | -11.7 | -265.7 | 34.9 | 33.5 | 58.2* | 2.8 | -3.4 | 13.9 | 17.5 | 17.3
CC(C)[C@@H](C(=O)NCc1ccco1)N1C(=O)N2CCc3c([nH]c4ccccc34)[C@@]2(C)C1=O | -14.1 | -10.8 | -9.9 | nt | 4.5 | -13.8 | nt | nt | nt | nt | nt
Cc1ccc(NC(=O)C2CCN(S(=O)(=O)c3ccc4ccccc4c3)CC2)nc1 | 6.0 | -6.6 | 14.5 | nt | 9.0 | -3.4 | nt | nt | nt | nt | nt
